Assay outcomes: PubChem, The Scripps Research Institute Molecular Screening Center
Hits are enriched below; roughly 2.9% of the tested compounds scored in any of these assays.
ADAM10 inh = human ADAM10 inhibitors, primary screen, biochemical, QFRET, HTS | 370,000 compounds, 0.62% hits | inhibition, % at 7 µM | Disintegrin and metalloproteinase domain-containing protein 10 (Homo sapiens), O14672 | recombinant ADAM10, EDANS/DABCYL FRET peptide cleavage, 3 h;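 active = inhibition above a per-campaign cutoff equal to the mean of compounds falling between control-based bounds plus 3 SD, cut at about 20% in these data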;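 note: 0% = DMSO wells while the 100% control is not disclosed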
ADAM17 inh = ADAM17 inhibitors, primary screen, biochemical, QFRET. Disintegrin and metalloproteinase domain-containing protein 17 (Homo sapiens), P78536. 370,000 compounds, 0.83% hits. recombinant ADAM17, EDANS/DABCYL FRET peptide cleavage. inhibition, % at 6.95 µM;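 active = inhibition above the mean of compounds lying between control limits plus 3 SD, set per campaign, cut at about 8.5% in these data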;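 note: 0% = DMSO-only wells as the low control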
proKLK7 act = proKLK7 zymogen activators, primary screen, biochemical, fluorescence intensity; 370,000 compounds, 0.9% hits; activation, % at 7 µM; purified proKLK7, EDANS-DABCYL substrate fluorescence; 100% is mature enzyme control, 0% vehicle; AID 652039, 2013; Kallikrein-7 (Homo sapiens), P49862;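 active = activation above the mean of all tested compounds plus 3 SD, computed per campaign excluding outliers beyond control limits, cut at about 13% in these data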
PLC-beta3 inh = human PLC-beta3 inhibitors, primary screen, biochemical, fluorescence; Purified PLC-beta3, fluorogenic substrate; 370,000 compounds, 0.18% hits; inhibition, % at 12.2 µM; 1-phosphatidylinositol 4,5-bisphosphate phosphodiesterase beta-3 (Homo sapiens), Q01970; in the data active = inhibition above about 11%;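 note: 0% = median of compound wells on plate and 100% = full blocker control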
PLC-gamma1 inh = PLC-gamma1 enzyme inhibitors, primary screen, biochemical, fluorescence, purified enzyme; 1-phosphatidylinositol 4,5-bisphosphate phosphodiesterase gamma-1 (Homo sapiens), P19174; 370,000 compounds, 0.84% hits; fluorogenic substrate; inhibition, % at 12.2 µM; in the data active = inhibition above about 9.5%
ADAM10 ctr = ADAM10 inhibitors, counter-screen for ADAM17 exosite inhibitor project, biochemical, FRET, human ADAM10; shares compounds with ADAM17 inh; recombinant ADAM10, EDANS/DABCYL FRET peptide cleavage, 3 h; inhibition, % at 6.95 µM; 2,900 compounds, 47% hits; AID 743256, 2014;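 active = mean inhibition over the triplicate runs exceeds the activity threshold set in the earlier primary screen, cut at about 20% in these data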;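 note: 0% = DMSO wells and 100% = marimastat wells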
ADAM17 confirm = ADAM17 inhibitors, hit retest, confirmation, biochemical, QFRET peptide cleavage. AID 743257, 2014. shares compounds with ADAM17 inh. inhibition, % at 6.95 µM. 2,900 compounds, 65% hits. recombinant ADAM17, EDANS/DABCYL QFRET peptide cleavage;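 active = mean inhibition across replicates above the hit cutoff set in the primary screen, cut at about 8.5% in these data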;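 note: 0% = DMSO wells and 100% = marimastat wells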
* = called active by the depositor; · = no result shown.

SMILES	ADAM10 inh	ADAM17 inh	proKLK7 act	PLC-beta3 inh	PLC-gamma1 inh	ADAM10 ctr	ADAM17 confirm
Cc1cc(Cl)ccc1OCC(=O)OCC(=O)Nc1ccc(F)c([N+](=O)[O-])c1	17	9.0*	0	-5	1	43*	18*
CCc1ccc(C(=O)Nc2cc(S(=O)(=O)N3CCOCC3)ccc2N2CCOCC2)cc1	6	9.1*	0	-2	6	-4	3
C/C(=C\c1ccc(C(=O)O)cc1)c1ccc2c(c1)C(C)(C)CCC2(C)C	6	9.0*	0	7	8	6	5
O=C(COC(=O)/C=C/c1ccc(Cl)cc1)NC(=O)NCc1ccccc1	-6	9.9*	0	-5	9	26*	15*
COc1ccc(NC(=O)CSc2n[nH]c(=O)n2C2CC2)cc1Cl	-1	0	0	-5	5	·	·
CCCc1cc(=O)oc2cc(OCC(=O)N3CC[C@@]4(O)CCCC[C@H]4C3)ccc12	-207	-49	1	-9	-10	·	·
Cc1ccc(Cn2ccnc2SCC(=O)NC2CCCC2)cc1	1	1	0	-7	1	·	·
CCCCCC(=O)N1CCN(c2ccc(C(C)=O)cc2F)CC1	0	-2	1	1	-1	·	·
CC(=O)c1ccccc1OCC(=O)Nc1cccc(S(=O)(=O)N2CCCC2)c1	-11	9.3*	1	-3	9	10	4
Cc1ccnc2nc(C(=O)OCC(=O)c3ccc(Cl)cc3)nn12	-15	-10	-1	-11	0	·	·
O=C(O)c1ccc(N2C(=O)c3cccnc3C2=O)cc1	1	-4	-1	2	0	·	·
COc1ccc(OC)c2c1C(=O)c1ccccc1C2=O	-1	-1	0	-16	-8	·	·
COc1ccc(C2C3=C(N=C4SCC(=O)N42)c2ccccc2CC3)cc1OC (stereo unspecified)	14	9.3*	-1	-42	-24	-2	2
Cc1ccccc1NC(=O)C(=O)NCCCN1CCCC1=O	-4	4	0	1	4	·	·
CCOC(=O)c1cc(S(=O)(=O)N2CC(C)CC(C)C2)cn1C (stereo unspecified)	-1	-1	0	-3	3	·	·
CCOCCCNC(=O)c1cc2c(=O)n3cccc(C)c3nc2n1C	-189	-47	1	-137	-109	·	·
OC(c1cccc(Cl)c1)c1nc(/C=C/c2ccc(C(F)(F)F)cc2)cs1 (stereo unspecified)	16	12*	0	-15	-6	1	6
COc1c(C(CC(C)C)OC(C)=O)ccc2c1C(=O)OCc1cc(C)cc(O)c1O2 (stereo unspecified)	19	12*	1	5	6	27*	16*
O=C(CC1CCCC1)Nc1cc(S(=O)(=O)N2CCOCC2)ccc1O	-10	0	0	0	-1	·	·
Cc1cccc(C(=O)Nc2cccc(OC(=O)c3cccc(C)c3)c2)c1	11	10*	3	-1	-1	30*	17*
Cc1cccc(NC(=O)CN2C(=O)S/C(=C\c3cc(C)n(C)c3C)C2=O)c1	-13	-4	-7	-25	-28	·	·
Cc1cc(NC(=O)c2cccs2)ccc1NC(=O)Cc1ccccc1	3	3	3	3	-3	·	·
O=C(NNC(=O)C12CC3CC(CC(C3)C1)C2)c1ccccn1	4	-7	0	0	-1	·	·
CC(C)n1cc(NC(=O)C2CC(c3cccc(Br)c3)=NO2)cn1 (stereo unspecified)	13	9.0*	1	-10	0	-5	-3
